The values below come from PubChem BioAssay (NCATS).

Inconclusive results are not listed. Active and inactive are the calls of the source. Unless noted, calls come from the whole dose curve; as a rule, active = well fitted curve in the direction sought with a large enough effect; inconclusive = small, poorly fitted or top-dose-only effect, or another doubt; inactive = no such curve, though single readings can be large; an effect the other way counts as inactive or inconclusive.

Test [1] in a line: Validation screen for inhibitors of Lassa infection (AID 463096; calls by dose curve; note: potency is the fitted concentration of half-maximal effect).
Test [2] in a line: Cytometric Cell-Based qHTS for Inhibitors of the mTORC1 Signaling Pathway in MEF (Tsc2-/-, p53-/-) Cells (AID 2660).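 Note: Tsc2 and p53 null MEFs carrying empty vector with compound for 24 h; percent of cells above a phospho-rpS6 to PI ratio cutoff in each well; series mostly up to about 38 µM.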 The essentials:
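Percent of cells positive for normalized phospho-S6 staining is reported, with the cutoff set from rapamycin (7.5 nM) versus DMSO wells. Tsc2-/-, p53-/- MEFs received compound for 24 hrs.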
Background: qHTS replaces the single test concentration by a dilution series.

Test [3] in a line: High Content Imaging Cell-Based qHTS for Inhibitors of the mTORC1 Signaling Pathway in MEF Cells (AID 2667).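 Note: Tsc2-/- p53-/- MEFs stably re-expressing wild-type Tsc2 exposed 24 h; series mostly up to about 38 µM.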 The essentials:
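Fixed-cell imaging of phospho-S6 (Ser235/236, Alexa-488) after 24 hrs of compound treatment at 37 degree Celsius. Signal was normalized to Hoechst, and thresholds from the highest and lowest wells split cells into % active versus % non-active.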

Test [4] can be described thus: Cytometry Cell-Based qHTS for Inhibitors of the mTORC1 Signaling Pathway in MEF cells (AID 2668).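 Note: Tsc2-/- p53-/- mouse embryonic fibroblasts stably re-expressing wild-type Tsc2; percent cells positive for phospho-rpS6 Ser235/236 relative to propidium iodide stain; series mostly up to about 38 µM.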 The essentials: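 In MEFs grown in DMEM + 10% FBS, a 24 hrs compound exposure preceded imaging of phospho-rpS6 Ser235/236 by laser-scanning cytometry.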
For test [5], the target named is Ubiquitin carboxyl-terminal hydrolase 2 (Homo sapiens) (UniProt O75604). Nature of the test: qHTS Validation Assay for Inhibitors of Ubiquitin-specific Protease USP2a Using CHOP2 as the Reporter (AID 463106). The gist of the method:
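Inhibition is expressed relative to NEM as the full-inhibition control, with concentration-response curves classed by fit quality, magnitude and activity. Enzyme (USP2 core, 10nM) meets 25nM Ub-CHOP2 after compound preincubation; readings are taken at 60min.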

Test [6] in a line: qHTS Validation Assay to Find Inhibitors of Chronic Active B-Cell Receptor Signaling (AID 485345; active = well fitted curve in the direction sought with a large enough effect in the main read-out, with a control signal flat, not every such curve was filed as active). The essentials:
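TMD8 ABC-DLBCL cells with dox-inducible green luciferase–IκBα fusion and red native luciferase; compounds 46 uM–3 nM, 4 h at 37C with doxycycline in 0.5% FBS IMDM. Green/red ratio normalized to basal and 10 uM MG-132.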

The target of test [7] is Beta-2 adrenergic receptor (Homo sapiens) (UniProt P07550). In words: qHTS validation assay of beta-arrestin-biased ligands of beta2-adrenergic receptor (AID 485366). The essentials:
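Screening used a titration range of up to 46 microM in a beta-arrestin recruitment Tango luciferase assay. Cells in 1% FBS medium were treated 18 hr at 37 degrees C, and luminescence was normalized to %Activity.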

In test [8] the target is ATP-dependent 6-phosphofructokinase (Trypanosoma brucei brucei) (UniProt O15648). Nature of the test: qHTS Validation Assay to Find Inhibitors of T. brucei phosphofructokinase (AID 485368). The gist of the method: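 PFK-generated ADP was measured after 45 min at room temperature using ADP-Glo. The reaction contained 0.5 mM F6P and 0.1 mM ATP.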
ATP-dependent 6-phosphofructokinase (Trypanosoma brucei brucei), sequence (O15648 whole entry, looked up): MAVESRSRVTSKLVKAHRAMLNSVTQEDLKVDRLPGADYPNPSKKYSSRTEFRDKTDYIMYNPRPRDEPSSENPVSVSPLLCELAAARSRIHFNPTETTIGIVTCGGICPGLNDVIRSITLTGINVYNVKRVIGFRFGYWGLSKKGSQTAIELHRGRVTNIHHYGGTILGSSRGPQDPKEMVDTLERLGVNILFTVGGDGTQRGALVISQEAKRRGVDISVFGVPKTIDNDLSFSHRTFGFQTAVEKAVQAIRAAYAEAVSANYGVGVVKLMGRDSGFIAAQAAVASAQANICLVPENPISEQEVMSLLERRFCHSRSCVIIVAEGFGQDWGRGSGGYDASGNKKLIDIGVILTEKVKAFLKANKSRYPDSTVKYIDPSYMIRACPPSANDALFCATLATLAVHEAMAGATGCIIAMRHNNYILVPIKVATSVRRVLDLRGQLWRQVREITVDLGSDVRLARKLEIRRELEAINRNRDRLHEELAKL
The target of test [9] is Thioredoxin reductase 1, cytoplasmic (Rattus norvegicus) (UniProt O89049). Nature of the test: qHTS Assay for Substrates of Mammalian Selenoprotein Thioredoxin Reductase 1 (TrxR1) (AID 488772).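 Note: series mostly up to about 57 µM; a drop in NADPH fluorescence below the no-compound background marks a TrxR1 substrate.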 The gist of the method: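 In this dual-purpose format, potential substrates are identified from the first fluorescence read after selenite addition, not from the 8-minute delta. Rat enzyme is preincubated with NADPH and then with compound at ~22 deg C.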
Thioredoxin reductase 1, cytoplasmic (Rattus norvegicus), sequence (O89049 whole entry, looked up): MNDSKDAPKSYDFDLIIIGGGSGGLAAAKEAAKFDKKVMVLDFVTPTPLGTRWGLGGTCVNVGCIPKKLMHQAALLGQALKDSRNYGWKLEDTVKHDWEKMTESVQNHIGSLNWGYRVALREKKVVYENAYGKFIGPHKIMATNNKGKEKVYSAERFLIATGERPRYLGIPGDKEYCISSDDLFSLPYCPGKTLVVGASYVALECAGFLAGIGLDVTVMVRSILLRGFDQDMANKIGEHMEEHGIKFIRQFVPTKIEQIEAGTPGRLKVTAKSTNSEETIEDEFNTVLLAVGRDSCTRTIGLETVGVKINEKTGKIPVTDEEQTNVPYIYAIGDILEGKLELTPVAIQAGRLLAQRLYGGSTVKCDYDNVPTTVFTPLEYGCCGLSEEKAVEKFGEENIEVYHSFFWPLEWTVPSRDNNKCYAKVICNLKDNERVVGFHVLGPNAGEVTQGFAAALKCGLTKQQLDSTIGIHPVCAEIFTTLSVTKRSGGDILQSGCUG

Test [10] shares this target. In words: qHTS Assay for Inhibitors of Mammalian Selenoprotein Thioredoxin Reductase 1 (TrxR1) (AID 488773).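 Note: drop in NADPH fluorescence over an 8 min run after selenite addition; series mostly up to about 57 µM; nearly all actives have a fitted effect of over 40% in size.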 Particulars: Potency: inhibition. The gist of the method: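 Inhibition is scored from the loss of NADPH fluorescence between first and last reads of an 8-min kinetic run. Selenite (400 uM) was the substrate, added after 15 min compound preincubation at room temperature.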

Test [11] has as its target Flap endonuclease 1 (Homo sapiens) (UniProt P39748). Nature of the test: qHTS Validation Assay for the Inhibitors of Human Flap endonuclease 1 (FEN1) (AID 488816). The essentials:
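Steps: add FEN1 (10 nM reagent) or buffer only; pin compounds; hold 15 min at room temperature; start with substrate, 50 nM final; read at 0 and 15 min; correct, normalize and fit a four-parameter Hill curve.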

For test [12], the target named is M-phase phosphoprotein 8 (Homo sapiens) (UniProt Q99549). Nature of the test: qHTS Validation Assay for Inhibitors for MPP8 Chromodomain Interactions with Methylated Histone Tails (AID 488949).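 Note: 50 nM MPP8 with 50 nM peptide preformed then compounds added for 30 min; AlphaScreen signal from MPP8 chromodomain bound to biotinylated H3K9me3 peptide; top concentration of the series differs between compounds; nearly all actives have a fitted effect of over 55% in size.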 The gist of the method:
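Chemiluminescent proximity assay: histidine-tag capture via nickel acceptor beads, biotin peptide via streptavidin donor beads. Protein and peptide each at 50 nM, pH 7.4, with 30 min incubations at room temperature for complex formation, compound exposure and bead binding.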

For test [13], the target named is Chromobox protein homolog 1 (Homo sapiens) (UniProt P83916). In words: qHTS Validation Assay for Inhibitors of HP1-beta Chromodomain Interactions with Methylated Histone Tails (AID 488953). Note: nearly all actives have a fitted effect of over 50% in size. Note: potency is the fitted concentration of half-maximal effect. The essentials:
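AlphaScreen proximity signal from streptavidin donor and nickel chelate acceptor beads (final 10 ug/mL) after 30 min dark incubation. Compounds had 30 min at room temperature with preformed complex of 50 nM HP1-beta and 50 nM b-H3(1-18)K9me3 in PBS pH 7.4 with 0.01% Tween-20.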

For test [14], the target named is Methanococcus maripaludis chaperonin (MmCpn) (UniProt Q6LX38). Nature of the test: High-Throughput Screening for Modulators of Cytosolic Chaperonin Activity: MmCpn Primary Screen (AID 488978). The essentials: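 HTRF readout (320 nm excitation, 590/665 nm emission) of ADP generated by 50 nM MmCpn hydrolysing 30 uM ATP during 10 min at 37C; compound preincubated 5 min RT.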
Methanococcus maripaludis chaperonin (MmCpn), sequence (Q6LX38 1-543): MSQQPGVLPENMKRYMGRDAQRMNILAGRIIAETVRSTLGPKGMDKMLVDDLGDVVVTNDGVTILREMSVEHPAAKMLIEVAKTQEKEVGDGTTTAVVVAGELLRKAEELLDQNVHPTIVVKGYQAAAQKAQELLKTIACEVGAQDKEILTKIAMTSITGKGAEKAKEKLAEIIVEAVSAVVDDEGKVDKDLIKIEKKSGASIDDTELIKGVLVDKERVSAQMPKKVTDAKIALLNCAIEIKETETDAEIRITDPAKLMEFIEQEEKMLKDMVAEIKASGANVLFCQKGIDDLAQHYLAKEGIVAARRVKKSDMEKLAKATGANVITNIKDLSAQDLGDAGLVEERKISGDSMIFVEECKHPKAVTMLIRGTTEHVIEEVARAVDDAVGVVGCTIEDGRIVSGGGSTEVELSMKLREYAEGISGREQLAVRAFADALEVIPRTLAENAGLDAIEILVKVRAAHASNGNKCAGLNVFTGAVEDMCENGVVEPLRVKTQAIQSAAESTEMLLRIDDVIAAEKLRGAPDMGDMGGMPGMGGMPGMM

The nature of test [15]: Quantitative high throughput screen for delayed death inhibitors of the malarial parasite plastid, 96 hour incubation (AID 488745). Note: nearly all actives have a fitted effect of over 70% in size. Note: potency is the fitted concentration of half-maximal effect. The essentials:
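Decreased firefly luciferase luminescence indicates inhibited growth of reporter-integrated P. falciparum after two generations (96 h, 37 C, 5% CO2). Infected erythrocytes at 0.1% parasitemia, 2% hematocrit, in Albumax-supplemented RPMI 1640.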

The nature of test [16]: Quantitative high throughput screen for delayed death inhibitors of the malarial parasite plastid, 48 hour incubation (AID 488752). Note: nearly all actives have a fitted effect of over 65% in size. Note: potency is the fitted concentration of half-maximal effect. The essentials:
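One-generation (48 h) growth assay: a decrease in luciferase signal from an integrated reporter in P. falciparum-infected red cells (0.1% parasitemia, 2% hematocrit) after compound exposure at 37 C indicates parasite inhibition.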

The nature of test [17]: Validation screen for small molecules that induce DNA re-replication in MCF 10A normal breast cells (AID 463097). Note: potency is the fitted concentration of half-maximal effect; nearly all actives have a fitted effect of over 60% in size. The essentials: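 Following 48 hr compound incubation (37 C, 5% CO2), MCF 10A cells receive Hoechst for 40 min at 37 C. Nuclei are then scanned (excitation 405 nm, emission 500-530 nm) for total fluorescence intensity.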

Flap endonuclease 1 (Homo sapiens), sequence (P39748 whole entry, looked up): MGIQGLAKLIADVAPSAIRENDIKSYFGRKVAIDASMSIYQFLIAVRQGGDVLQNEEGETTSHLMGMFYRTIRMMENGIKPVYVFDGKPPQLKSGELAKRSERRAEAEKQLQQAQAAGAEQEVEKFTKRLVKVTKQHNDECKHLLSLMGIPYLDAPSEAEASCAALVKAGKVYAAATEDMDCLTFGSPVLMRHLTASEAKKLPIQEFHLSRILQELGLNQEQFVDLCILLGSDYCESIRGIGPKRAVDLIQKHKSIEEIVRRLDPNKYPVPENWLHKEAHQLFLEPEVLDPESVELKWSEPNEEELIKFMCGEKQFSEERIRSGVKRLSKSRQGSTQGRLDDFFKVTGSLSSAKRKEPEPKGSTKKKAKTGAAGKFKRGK
M-phase phosphoprotein 8 (Homo sapiens), sequence (Q99549 whole entry, looked up): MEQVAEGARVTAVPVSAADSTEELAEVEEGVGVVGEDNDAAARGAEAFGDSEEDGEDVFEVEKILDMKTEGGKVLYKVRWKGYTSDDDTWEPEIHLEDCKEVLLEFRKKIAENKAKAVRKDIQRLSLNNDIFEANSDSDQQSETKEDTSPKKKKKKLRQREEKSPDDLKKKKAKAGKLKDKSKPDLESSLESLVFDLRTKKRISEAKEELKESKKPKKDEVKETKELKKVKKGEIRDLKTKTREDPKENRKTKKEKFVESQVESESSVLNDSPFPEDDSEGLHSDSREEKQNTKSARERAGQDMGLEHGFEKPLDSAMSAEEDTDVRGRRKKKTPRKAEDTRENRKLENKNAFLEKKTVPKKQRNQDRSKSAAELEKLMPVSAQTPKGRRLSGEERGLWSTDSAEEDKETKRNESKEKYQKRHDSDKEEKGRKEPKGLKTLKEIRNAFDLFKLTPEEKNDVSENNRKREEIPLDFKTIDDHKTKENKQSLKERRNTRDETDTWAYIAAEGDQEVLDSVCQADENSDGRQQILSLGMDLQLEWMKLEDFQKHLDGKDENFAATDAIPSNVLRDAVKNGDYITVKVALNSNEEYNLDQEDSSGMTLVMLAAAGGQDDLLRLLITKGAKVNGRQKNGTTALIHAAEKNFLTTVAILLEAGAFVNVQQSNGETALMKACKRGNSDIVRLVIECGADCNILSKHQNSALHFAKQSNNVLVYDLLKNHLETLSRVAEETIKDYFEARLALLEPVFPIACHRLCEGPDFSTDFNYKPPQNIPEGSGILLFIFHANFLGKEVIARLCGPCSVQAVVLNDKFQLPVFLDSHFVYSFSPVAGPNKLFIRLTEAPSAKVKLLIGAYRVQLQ
Chromobox protein homolog 1 (Homo sapiens), sequence (P83916 whole entry, looked up): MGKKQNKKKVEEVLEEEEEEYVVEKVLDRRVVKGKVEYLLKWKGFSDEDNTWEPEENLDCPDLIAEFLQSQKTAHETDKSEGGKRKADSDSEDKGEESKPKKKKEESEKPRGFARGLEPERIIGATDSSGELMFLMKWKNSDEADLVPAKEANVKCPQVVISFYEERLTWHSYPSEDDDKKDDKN
Beta-2 adrenergic receptor (Homo sapiens), sequence (P07550 whole entry, looked up): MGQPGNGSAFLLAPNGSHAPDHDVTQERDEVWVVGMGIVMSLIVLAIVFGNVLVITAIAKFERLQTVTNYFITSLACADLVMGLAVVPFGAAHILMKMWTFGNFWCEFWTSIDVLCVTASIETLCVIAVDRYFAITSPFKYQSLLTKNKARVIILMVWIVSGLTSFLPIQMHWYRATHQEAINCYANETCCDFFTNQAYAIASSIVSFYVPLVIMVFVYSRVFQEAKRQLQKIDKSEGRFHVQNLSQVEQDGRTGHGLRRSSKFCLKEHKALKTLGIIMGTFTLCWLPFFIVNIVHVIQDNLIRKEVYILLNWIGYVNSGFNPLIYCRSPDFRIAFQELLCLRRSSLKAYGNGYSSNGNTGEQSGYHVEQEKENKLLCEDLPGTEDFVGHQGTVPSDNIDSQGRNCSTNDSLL
Ubiquitin carboxyl-terminal hydrolase 2 (Homo sapiens), sequence (O75604 whole entry, looked up): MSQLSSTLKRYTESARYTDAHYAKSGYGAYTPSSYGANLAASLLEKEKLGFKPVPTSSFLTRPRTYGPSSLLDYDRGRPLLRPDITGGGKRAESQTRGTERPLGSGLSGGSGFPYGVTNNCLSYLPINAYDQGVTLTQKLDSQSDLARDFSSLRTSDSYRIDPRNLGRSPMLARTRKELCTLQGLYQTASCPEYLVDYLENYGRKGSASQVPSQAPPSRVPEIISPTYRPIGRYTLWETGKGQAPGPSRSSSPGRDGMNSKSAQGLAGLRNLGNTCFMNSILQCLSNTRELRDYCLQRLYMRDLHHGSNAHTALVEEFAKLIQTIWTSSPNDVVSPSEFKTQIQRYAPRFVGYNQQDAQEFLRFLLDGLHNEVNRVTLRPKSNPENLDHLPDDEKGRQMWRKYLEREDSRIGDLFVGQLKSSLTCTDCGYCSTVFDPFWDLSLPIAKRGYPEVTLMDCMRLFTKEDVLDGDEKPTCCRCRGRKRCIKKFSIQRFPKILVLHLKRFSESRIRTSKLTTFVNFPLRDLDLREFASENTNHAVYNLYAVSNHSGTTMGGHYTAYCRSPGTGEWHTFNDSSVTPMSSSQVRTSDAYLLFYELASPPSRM

In the case of `Cc1nc2n(c(=O)c1CCN1CCC(c3noc4cc(F)ccc34)CC1)CCCC2`, the Potency entry in [1] was “inactive”.

As to `CC(=O)[C@H]1CC[C@H]2[C@@H]3CC[C@H]4C[C@](C)(O)CC[C@]4(C)[C@H]3CC[C@]12C`, the compound was classed as inactive in [2], in [6], in test [7], in test [9] and in [14]. Further, the Potency entry in test [3], in [4], in test [5], in test [8], in [10] and in test [11] was “inactive” in each case. The Potency result in test [12] and in [13] was “inactive” in each case.

As to `C[C@@H]1O[C@@H](O[C@H]2C[C@@H](O)[C@]3(CO)[C@H]4[C@H](O)C[C@]5(C)[C@@H](C6=CC(=O)OC6)CC[C@]5(O)[C@@H]4CC[C@]3(O)C2)[C@H](O)[C@H](O)[C@H]1O`, the compound was classed as inactive in [2], in test [6], in test [7], in [9] and in [14]. Moreover, the Potency result in [3], in test [4], in test [5], in test [8], in test [15] and in test [16] was “inactive” throughout. Further, the Potency entry in [10], in test [11], in [12] and in test [13] was “inactive” each time.

Regarding `CCN(CC)CCOC(=O)C1(C2CCCCC2)CCCCC1`, in [1], the Potency entry is “inactive”.

Consider `CCC1C(=O)OCC1Cc1cncn1C` (stereo not drawn), for which the Potency entry in [11] and in [12] was “inactive” throughout.

Consider `O=C(C1CCCCC1)N1CC(=O)N2CCc3ccccc3C2C1` (stereo not drawn), for which the Potency entry in test [1] was “inactive”.

Consider `CCCN1C[C@H](CSC)C[C@@H]2c3cccc4[nH]cc(c34)C[C@H]21`, for which, in [1], the Potency entry is “inactive”.

In the case of `CN(C)CCC=C1c2ccccc2CCc2ccccc21`, in test [12], the Potency result was “inactive”.

With `NC12CC3CC(CC(C3)C1)C2`, the Potency result in test [1] was “inactive”.

Turning to `NNCCc1ccccc1`, in test [1], the Potency result was “inactive”.

As to `O=c1[nH]cc(F)c(=O)[nH]1`, the Potency result in test [1] and in [11] was “inactive” each time. In addition, the values for the Potency in [15] and in test [16] were 9280 nM (active) and 10400 nM (active), respectively.

Consider `O=C1CCc2cc(OCCCCc3nnnn3C3CCCCC3)ccc2N1`, for which the Potency entry in test [1] is “inactive”.

For the compound `O=C1N=C(O)CN1/N=C/c1ccc(-c2ccc([N+](=O)[O-])cc2)o1`, the Potency result in test [1] was “inactive”.

For the compound `Clc1ccc(C(c2ccccc2Cl)C(Cl)Cl)cc1` (stereo not drawn), in [1], the Potency entry was “inactive”.

As for `CC(C)C(=O)Nc1ccc([N+](=O)[O-])c(C(F)(F)F)c1`, the Potency result in test [1], in [12] and in [13] was “inactive” throughout.

Regarding `N=c1nc(N2CCCCC2)cc(N)n1O`, in test [1], the Potency entry was “inactive”.

With `COc1ccc([C@@H]2Sc3ccccc3N(CCN(C)C)C(=O)[C@@H]2OC(C)=O)cc1`, the Potency in [1] was 1410 nM (active).

`COc1cc2c(c(OC)c1OC)-c1ccc(OC)c(=O)cc1[C@@H](NC(C)=O)CC2`: the Potency entry in [1], in test [11] and in [13] was “inactive” each time. The Potency in test [17] was 39.8 nM (active).

`COc1ccc(Cl)cc1C(=O)NCCc1ccc(S(=O)(=O)NC(=O)NC2CCCCC2)cc1`: the Potency entry in test [1] is “inactive”.

On to `CN(C)CC/C=C1\c2ccccc2COc2ccccc21`, for which the Potency result in [1] is “inactive”.

For the compound `CCOC(=O)c1ncn2c1CN(C)C(=O)c1cc(F)ccc1-2`, the Potency result in [1] and in [11] was “inactive” each time.

As for `CC(C)[N+](C)(CCOC(=O)C1c2ccccc2Oc2ccccc21)C(C)C`, the Potency entry in [1] is “inactive”.

`CC(=O)CCCCn1c(=O)c2c(ncn2C)n(C)c1=O`: the Potency entry in test [1] was “inactive”.

In the case of `O=C(c1ccccc1)c1ccc2n1CCC2C(=O)O` (stereo not drawn), the Potency entry in [1] is “inactive”.

In the case of `NC[C@H](O)c1ccc(O)c(O)c1`, in test [1], the Potency result is “inactive”.

On to `CCCN(CCC)CCc1cccc2c1CC(=O)N2`, for which the Potency entry in [1] was “inactive”.

With `O=NN(CCCl)C(=O)NCCCl`, the Potency entry in test [1] is “inactive”.

On to `COC(=O)C1=C(C)NC(C)=C(C(=O)OCCN(C)Cc2ccccc2)C1c1cccc([N+](=O)[O-])c1` (stereo not drawn), for which the Potency result in test [1] was “inactive”.

As for `NC(=O)NO`, in test [1], the Potency entry is “inactive”.

`CC(=O)Nc1nnc(S(N)(=O)=O)s1`: in test [1], the Potency entry was “inactive”.

On to `COC(=O)[C@H]1[C@H]2C[C@@H]3c4[nH]c5cc(OC)ccc5c4CCN3C[C@H]2C[C@@H](OC(=O)c2cc(OC)c(OC)c(OC)c2)[C@@H]1OC`, for which the Potency in test [1] is 7940 nM (active).

For the compound `CC(COc1ccccc1)N(CCCl)Cc1ccccc1` (stereo not drawn), the Potency entry in test [1], in test [11] and in test [12] was “inactive” throughout. In addition, the Potency in test [13] was 9.5 nM (active).

For the compound `CC[N+](C)(C)c1cccc(O)c1`, the Potency result in test [1] is “inactive”. Further, in test [15], the Potency was 5.9 nM (active).

Take `CC(C)NCC(O)c1ccc(O)c(O)c1` (stereo not drawn): the Potency result in [1] is “inactive”.

As for `OCCN1CCN(CCCN2c3ccccc3Sc3ccc(C(F)(F)F)cc32)CC1`, the Potency is 3290 nM (active) in [15], 9280 nM (active) in test [16] and 6 nM (active) in test [13].

For the compound `CC1=NS(=O)(=O)c2cc(Cl)ccc2N1`, the Potency entry in test [1] was “inactive”.
